Data from PubChem BioAssay (Tox21).
Results filed as inconclusive are left out. Active and inactive are the calls of the source. Unless noted, calls come from the whole dose curve; as a rule, active = well fitted curve in the direction sought with a large enough effect in the repeat runs; inconclusive = weak or mixed curves; inactive = no such curve, though single readings can be large; an effect the other way counts as inactive or inconclusive.

Assays:
[1] = qHTS assay to identify small molecule antagonists of the vitamin D receptor (VDR) signaling pathway - cell viability counter screen (AID 743225); note: % is set by controls: 0 for no effect and ±100 for the full control effect; nearly all actives have a fitted effect of over 50% in size
How it was run: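 Compounds were pinned onto VDR-bla HEK 293T cells together with 1-alpha,25-dihydroxyvitamin D3 at 3 nM final. After 16 h at 37C and 5% CO2 plus the reporter readout, cell viability was measured by CellTiter-Glo luminescence (30 min, room temperature).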

[2] = qHTS assay to identify small molecule agonists of the NFkB signaling pathway (AID 1159509; active = well fitted curve in the direction sought with a large enough effect in the signal ratio in the repeat runs, not every such curve was filed as active; the % refers to the signal ratio; note: series mostly up to about 61 µM; % is set by controls: 0 for no effect and ±100 for the full control effect)
How it was run: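 NFkB-bla ME-180 cells carry a beta-lactamase reporter under an NF-kB response element. They were plated overnight, then exposed to compounds for 5 h at 37 C. Read-out is LiveBLAzer FRET after 1.5 hr at room temperature (405 nm excitation; 460/530 nm emission).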

[3] = qHTS assay to identify small molecule agonists of the NFkB signaling pathway - cell viability counter screen (AID 1159515; calls by dose curve; note: series mostly up to about 61 µM; % is set by controls: 0 for no effect and ±100 for the full control effect; nearly all actives have a fitted effect of over 55% in size)
How it was run: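 5 hr compound treatment of NFkB-bla ME-180 cells (2,000/well, seeded overnight beforehand), followed by reporter substrate for 1.5 hr. CellTiter-Glo added afterward; luminescence after 30 min RT.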

[4] = qHTS assay to identify small molecule agonists of the endoplasmic reticulum stress response signaling pathway (AID 1159516; active = well fitted activation curve with a large enough effect in the signal ratio in the repeat runs, not every such curve was filed as active; the % refers to the signal ratio; note: % is set by controls: 0 for no effect and ±100 for the full control effect)
How it was run: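 Reporter HeLa cells (ESRE-beta-lactamase) underwent 5 hr compound incubation at 37 C and 5% CO2 in quantitative HTS format. Detection followed 2 hr of FRET substrate loading at room temperature.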

[5] = qHTS assay to identify small molecule antagonists of the retinoid-related orphan receptor gamma (ROR-gamma) signaling pathway - cell viability counter screen (AID 1159520); note: % is set by controls: 0 for no effect and ±100 for the full control effect; nearly all actives have a fitted effect of over 50% in size
How it was run: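 Tet-on ROR gamma CHO cells were given compounds for 2 hr, then doxycycline hyclate at 1 uM final, and incubated 16 hr at 37 C. Viability was measured as ATP content by CellTiter-Glo luminescence.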

[6] = molecular target: Nuclear receptor ROR-gamma (Homo sapiens) (UniProt P51449); assay: qHTS assay to identify small molecule antagonists of the retinoid-related orphan receptor gamma (ROR-gamma) signaling pathway (AID 1159521;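 note: CHO cells with doxycycline inducible ROR-gamma driving an RORE luciferase reporter; top concentration of the series differs between compounds; % is set by controls: 0 for no effect and ±100 for the full control effect; nearly all actives have a fitted effect of over 50% in size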)
How it was run: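 Test compounds were applied to Tet-on RORγ CHO cells 2 h ahead of doxycycline hyclate (1 uM final). Luciferase reporter activity was quantified by luminescence after 16 h at 37 C and 5% CO2.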

[7] = qHTS assay to identify small molecule agonists of the AP-1 signaling pathway - cell viability counter screen (AID 1159525; calls by dose curve; note: nearly all actives have a fitted effect of over 55% in size)
How it was run: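 AP-1-bla ME-180 cells in Opti-MEM with 0.5% dialyzed FBS, compound exposure 5 h at 37 C in 15-point titration. Viability read in the same wells as ATP content by CellTiter-Glo luminescence, normalised to tetra-n-octylammonium bromide and DMSO controls.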

[8] = qHTS assay to identify small molecule agonists of the AP-1 signaling pathway (AID 1159526; calls by dose curve; note: % is set by controls: 0 for no effect and ±100 for the full control effect)
[9] = molecular target: Retinoic acid receptor RXR-alpha (Homo sapiens) (UniProt P19793); assay: qHTS assay to identify small molecule agonists of the RXR signaling pathway (AID 1159527; calls by dose curve; note: % is set by controls: 0 for no effect and ±100 for the full control effect; nearly all actives have a fitted effect of over 35% in size)
How it was run: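 Using 9-cis retinoic acid as the reference agonist, chemicals were tested in HEK 293T cells […] for 16 hr; substrate loading lasted 2 hr at room temperature.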

[10] = qHTS assay to identify small molecule agonists of the RXR signaling pathway - cell viability counter screen (AID 1159529); note: series mostly up to about 77 µM; % is set by controls: 0 for no effect and ±100 for the full control effect; nearly all actives have a fitted effect of over 50% in size
How it was run: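 Compounds dissolved in DMSO were pinned onto HEK 293T cells carrying a beta-lactamase reporter under RXR-alpha control and incubated 16 hr. Cytotoxicity was then quantified by CellTiter-Glo luminescence.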

[11] = qHTS assay to identify small molecule antagonists of the retinoid acid receptor (RAR) signaling pathway - cell viability counter screen (AID 1159551); note: % is set by controls: 0 for no effect and ±100 for the full control effect; nearly all actives have a fitted effect of over 35% in size
How it was run: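 Seed C3RL4 cells; next day add compound, then retinol to 1 uM final; incubate 6 h at 37 C; add CellTiter-Glo; read luminescence after 30 min at RT.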

[12] = qHTS assay to identify small molecule antagonists of the retinoic acid receptor (RAR) signaling pathway (AID 1159552)
How it was run: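 Test chemicals and DMSO controls were pin-transferred onto C3RL4 cells a day after seeding; retinol (1 uM final) followed at once. Luminescent reporter output was quantified after 6 hr of co-incubation and 30 min with detection reagent.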

[13] = qHTS assay to identify small molecule agonists of the retinoic acid receptor (RAR) signaling pathway (AID 1159553); note: % is set by controls: 0 for no effect and ±100 for the full control effect
How it was run: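 Activation of retinol signaling was monitored via a RARE luciferase reporter in C3RL4 cells. After 6 hr compound treatment at 37 C, detection reagent was added for 30 min at room temperature before luminescence reading.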

[14] = qHTS assay to identify small molecule agonists of the vitamin D receptor (VDR) signaling pathway - cell viability counter screen (AID 743224)
How it was run: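 Here cell health was gauged by luminescent ATP detection (CellTiter-Glo, 30 min RT) in VDR-bla cells that had been incubated with test compounds for 16 h at 37C and 5% CO2.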

[15] = qHTS assay to identify small molecule antagonists of the estrogen related receptor (ERR) signaling pathway - cell viability counter screen (AID 1224818)
How it was run: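 In the same ERR cell assay, compound-treated wells (17.5 h, 37 C) were multiplexed with a fluorogenic viability reagent, CellTiter-Fluor, read after 30 min to flag cytotoxic substances.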

[16] = qHTS assay to identify small molecule agonists of the endoplasmic reticulum stress response signaling pathway - cell viability counter screen (AID 1159517; calls by dose curve)
How it was run: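 ESRE-bla HeLa cells, 1,500 per well, seeded overnight then treated with compounds for 5 hr at 37 C. After the beta-lactamase read, viability in the same wells is measured by CellTiter-Glo luminescence after 30 min at room temperature.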

[17] = qHTS assay to identify small molecule antagonists of the estrogen related receptor signaling pathway with the pleiotropic PPARgamma coactivator (PGC) cell viability counter screen (AID 1224822)
How it was run: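 Compounds in DMSO, with positive and negative controls, were applied to PGC/ERR cells (2,000/well) and left 17.5 h at 37 C before CellTiter-Fluor detection.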

[18] = qHTS assay to identify small molecule antagonists of the estrogen related receptor (ERR) signaling pathway (AID 1224819)
How it was run: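 qHTS in ERR cells, 2,000/well, 1536 format. Cpd (DMSO) added after 6 h settle, 18 h 37 C. One-Glo luminescence, 30 min RT.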

[19] = qHTS assay to identify small molecule agonists of the estrogen related receptor (ERR) signaling pathway (AID 1224820); note: % is set by controls: 0 for no effect and ±100 for the full control effect
How it was run: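 ERR reporter cell line (from NTP), 2,000 cells/well, incubated 6 h before compound addition, then 18 h at 37 C. Luminescence measured 30 min after One-Glo reagent at room temperature.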

[20] = system: estrogen-related receptor alpha (ERRalpha) with PGC-1alpha coactivator, human; assay: qHTS assay to identify small molecule antagonists of the estrogen related receptor signaling pathway with the pleiotropic PPARgamma coactivator (PGC) (AID 1224821; calls by dose curve)
How it was run: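 PGC/ERR reporter cell line, plated 6 h before compound addition, then exposed 18 h at 37 °C. Luciferase activity read by luminescence 30 min after One-Glo addition; decrease indicates antagonism.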

Sequence of Retinoic acid receptor RXR-alpha (Homo sapiens) (P19793 whole entry, looked up): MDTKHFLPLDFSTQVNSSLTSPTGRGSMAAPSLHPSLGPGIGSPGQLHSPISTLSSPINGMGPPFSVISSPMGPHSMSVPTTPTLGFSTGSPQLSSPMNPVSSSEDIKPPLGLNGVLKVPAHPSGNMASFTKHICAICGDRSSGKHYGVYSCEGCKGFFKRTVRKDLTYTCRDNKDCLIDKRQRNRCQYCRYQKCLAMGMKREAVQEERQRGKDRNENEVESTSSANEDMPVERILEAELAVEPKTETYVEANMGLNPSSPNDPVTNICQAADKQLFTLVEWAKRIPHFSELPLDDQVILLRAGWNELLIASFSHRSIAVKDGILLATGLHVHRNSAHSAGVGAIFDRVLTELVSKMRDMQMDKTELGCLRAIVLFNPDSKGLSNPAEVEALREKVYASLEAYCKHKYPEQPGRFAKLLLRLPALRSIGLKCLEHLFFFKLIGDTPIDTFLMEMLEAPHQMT

CCCCCOC(=O)CCCCC
inactive: Potency [1] | outcome [2] | outcome [3] | outcome [4] | outcome [5] | Potency [6] | Potency [7] | outcome [8] | Potency [9] | Potency [10] | outcome [11] | Potency [12] | Potency [13]

NC(=O)Nc1ccccc1
inactive: Potency [14] | Potency [1] | outcome [2] | outcome [3] | outcome [4] | Potency [6] | Potency [7] | outcome [8] | Potency [9] | Potency [10] | outcome [11] | Potency [12] | Potency [13]

CCN(CC)CCOCCOC(=O)C1(c2ccccc2)CCCC1
inactive: Potency [14] | Potency [1] | outcome [2] | outcome [3] | outcome [4] | outcome [5] | Potency [6] | Potency [7] | outcome [8] | Potency [9] | Potency [10] | outcome [11] | Potency [12] | Potency [13] | outcome [15]

c1ccc([C@H]2CN3CCSC3=N2)cc1
inactive: Potency [14] | Potency [1] | outcome [2] | outcome [3] | outcome [16] | outcome [5] | Potency [6] | Potency [7] | outcome [8] | Potency [9] | Potency [10] | outcome [11] | Potency [12] | Potency [13] | outcome [15] | outcome [17]

Cc1ccc(=O)n(-c2ccccc2)c1
inactive: Potency [14] | Potency [1] | outcome [2] | outcome [3] | outcome [16] | outcome [5] | Potency [6] | Potency [7] | outcome [8] | Potency [9] | Potency [10] | outcome [11] | Potency [12] | Potency [13] | outcome [15] | outcome [18] | outcome [19] | outcome [20] | outcome [17]

O=Cc1cccc([N+](=O)[O-])c1
inactive: Potency [14] | Potency [1] | outcome [2] | outcome [3] | outcome [4] | outcome [5] | Potency [6] | Potency [7] | outcome [8] | Potency [9] | Potency [10] | outcome [11] | Potency [12] | Potency [13]

NC(=O)c1ccc([N+](=O)[O-])cc1
inactive: Potency [1] | outcome [2] | outcome [3] | outcome [4] | outcome [5] | Potency [6] | Potency [7] | outcome [8] | Potency [9] | Potency [10] | outcome [11] | Potency [12] | Potency [13]

Nc1cc(=O)[nH]c(N)n1
inactive: Potency [1] | outcome [2] | outcome [3] | outcome [4] | Potency [6] | Potency [7] | outcome [8] | Potency [9] | Potency [10] | outcome [11] | Potency [12] | Potency [13] | outcome [15] | outcome [17]

CCC=O
inactive: Potency [14] | Potency [1] | outcome [2] | outcome [3] | outcome [4] | outcome [5] | Potency [6] | Potency [7] | outcome [8] | Potency [9] | Potency [10] | outcome [11] | Potency [12] | Potency [13]

Nc1ccc(S(=O)(=O)Nc2ccnn2-c2ccccc2)cc1
inactive: Potency [14] | outcome [2] | outcome [3] | outcome [16] | activity, negative = cytotoxicity [5] 2.08% [at 19 µM] | Potency [6] | viability change, negative = cytotoxic [7] 2.53% [at 15.8 µM] | outcome [8] | Potency [9] | Potency [10] | activity change, negative = cytotoxicity [11] 2.06% [at 19 µM] | activity, negative = inhibition [12] -19.4% [at 19 µM] | Potency [13] | outcome [15] | outcome [17]

CO[Si](CCCOCC1CO1)(OC)OC (stereo not given)
inactive: Potency [14] | outcome [2] | outcome [3] | outcome [4] | outcome [5] | Potency [6] | Potency [7] | outcome [8] | Potency [10] | outcome [11] | Potency [12] | Potency [13]

CC(C[N+](C)(C)C)OC(N)=O (stereo not given)
inactive: Potency [14] | Potency [1] | outcome [2] | outcome [3] | outcome [16] | outcome [5] | Potency [6] | Potency [7] | outcome [8] | Potency [9] | Potency [10] | outcome [11] | Potency [12] | Potency [13] | outcome [15] | outcome [18] | outcome [19] | outcome [20] | outcome [17]

CCCN1CCCC[C@H]1C(=O)Nc1c(C)cccc1C
inactive: Potency [14] | Potency [1] | outcome [2] | outcome [3] | outcome [4] | outcome [5] | Potency [6] | Potency [7] | outcome [8] | Potency [9] | Potency [10] | outcome [11] | Potency [12] | Potency [13]

N=C(N)c1ccccc1
inactive: Potency [14] | outcome [2] | outcome [3] | outcome [16] | outcome [5] | Potency [6] | Potency [7] | outcome [8] | Potency [9] | Potency [10] | outcome [11] | Potency [12] | Potency [13] | outcome [15] | outcome [17]

COC(=O)c1ccc(C)cc1C1=NC(C)(C(C)C)C(=O)N1 (stereo not given)
inactive: Potency [14] | Potency [1] | outcome [2] | outcome [3] | outcome [4] | Potency [6] | Potency [7] | outcome [8] | Potency [9] | Potency [10] | outcome [11] | Potency [12] | Potency [13]

CCC(=O)OC(C)c1ccccc1 (stereo not given)
inactive: Potency [14] | Potency [1] | outcome [2] | outcome [3] | outcome [4] | Potency [6] | Potency [7] | outcome [8] | Potency [9] | Potency [10] | outcome [11] | Potency [12] | Potency [13]

CC(=O)Nc1ccc(S(N)(=O)=O)cc1
inactive: Potency [14] | Potency [1] | outcome [2] | outcome [3] | outcome [4] | Potency [6] | Potency [7] | outcome [8] | Potency [9] | Potency [10] | outcome [11] | Potency [12] | Potency [13]
